Consider 28 compounds from PubChem BioAssay (EPA / NIEHS).

Assay [1] in a line: ATG_E_Box_CIS: Attagene CIS-FACTORIAL HepG2 Assay for human Enhancer Box (E-box) (AID 2282936). The note with it: HepG2 E-box cis-reporter transcription, actives raise or lower the signal. The essentials: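 DMSO served as negative control and baseline for bidirectional fitting. Human hepatoma HepG2 cells, transiently transfected with cis-reporter constructs, were dosed 24 h; reporter mRNA read by RT-PCR and capillary electrophoresis.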

A short description of assay [2]: ATG_M_61_CIS: Attagene CIS-FACTORIAL HepG2 Assay for M61 Transcription Factor (Internal Marker) (AID 2282937). The settings on record: HepG2 Attagene CIS-FACTORIAL M61 internal marker reporter; actives raise or lower the signal. In a few lines:
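Readout is reporter mRNA by RT-PCR, fluorescent primer extension and capillary electrophoresis, with gain or loss fitted relative to DMSO. Transfected HepG2 cells carrying endogenous-TF-driven cis reporters were exposed to chemicals for 24 hours.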

A short description of assay [3]: ATG_EGR_CIS: Attagene CIS-FACTORIAL HepG2 Assay for human Early Growth Response 1 (EGR1) (AID 2282938). The settings on record: HepG2 Attagene CIS-FACTORIAL EGR reporter mRNA; actives raise or lower the signal. The essentials:
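After 24 h compound exposure, RNA from reporter-transfected HepG2 cells was reverse-transcribed, PCR-amplified, fluorescently labelled and resolved by capillary electrophoresis. EGR1 reporter transcript changes, up or down, were fitted against DMSO, reflecting endogenous transcription-factor activity.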

Assay [4] is described as follows: ATG_M_19_CIS: Attagene CIS-FACTORIAL HepG2 Assay for M19 Transcription Factor (Internal Marker) (AID 2282939). The note with it: HepG2 Attagene CIS-FACTORIAL M19 internal marker reporter; actives raise or lower the signal. In a few lines: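 In this multiplexed cell assay, transiently transfected HepG2 reporter units report endogenous transcription-factor activity; after 24 hours of treatment, labelled reporter cDNA fragments are quantified by capillary electrophoresis and fitted bidirectionally against DMSO.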

Assay [5] can be described thus: ATG_Ets_CIS: Attagene CIS-FACTORIAL HepG2 Assay for human Erythroblast Transformation Specific (ETS) (AID 2282941). The note with it: HepG2 ETS cis-reporter transcription, actives raise or lower the signal. The essentials:
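Human HepG2 hepatoma cells were transiently transfected with promoter-driven reporter constructs and treated for 24 hours. Reporter transcripts were quantified by RT-PCR with fluorescent primer extension; bidirectional curve fitting used DMSO as reference.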

Assay [6] addresses Hepatocyte nuclear factor 3-beta (Homo sapiens) (UniProt Q9Y261). Kind of assay: ATG_FoxA2_CIS: Attagene CIS-FACTORIAL HepG2 Assay for human Forkhead box A2 (FOXA2) (AID 2282942). The settings on record: HepG2 cis-reporter transcription factor activity, 24 h; actives raise or lower the signal. The essentials: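 Endogenous transcription factor activity is captured via cis-element-driven reporter transcripts in transfected HepG2. Total RNA taken at 24 h post-dosing; labelled RT-PCR products resolved by capillary electrophoresis. Gain or loss fitted versus DMSO.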

Assay [7] is described as follows: ATG_FoxO_CIS: Attagene CIS-FACTORIAL HepG2 Assay for human Forkhead box O (FoxO) (AID 2282943). The settings on record: HepG2 Attagene cis-reporter, FoxO element, mRNA; actives raise or lower the signal. The essentials:
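Human hepatoma HepG2 cells carry transiently introduced reporter transcription units controlled by cis promoter elements. Chemical treatment lasted 24 h, and mRNA signal was compared with DMSO.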

A short description of assay [8]: ATG_GATA_CIS: Attagene CIS-FACTORIAL HepG2 Assay for human GATA Binding Protein (AID 2282944). The note with it: HepG2 GATA cis-element reporter, Attagene multiplex mRNA; actives raise or lower the signal. The essentials:
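Measures endogenous transcription factor-driven reporter mRNA in HepG2 cells transiently carrying cis-regulated constructs. 24 h dosing; RNA via oligo(dT) reverse transcription, PCR, HpaI digestion, capillary electrophoresis; fitted relative to DMSO.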

A short description of assay [9]: ATG_GLI_CIS: Attagene CIS-FACTORIAL HepG2 Assay for human Zinc Finger Protein GLI1 (AID 2282945). The note with it: HepG2, Attagene cis-factorial reporter mRNA, GLI element; actives raise or lower the signal. The essentials:
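Bidirectional curve fits relative to DMSO, using reporter mRNA levels from RT-PCR plus capillary electrophoresis. Cells were HepG2 transiently carrying cis-regulated reporter constructs, harvested 24 h after dosing.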

Structures are written as SMILES. Activity calls are given as the source filed them. Rule for the calls: active = hit-call score of the fitted dose curve at least 0.9, where 1 is the maximum; inactive = score below 0.9.

Sequence of Hepatocyte nuclear factor 3-beta (Homo sapiens) (Q9Y261 whole entry, looked up): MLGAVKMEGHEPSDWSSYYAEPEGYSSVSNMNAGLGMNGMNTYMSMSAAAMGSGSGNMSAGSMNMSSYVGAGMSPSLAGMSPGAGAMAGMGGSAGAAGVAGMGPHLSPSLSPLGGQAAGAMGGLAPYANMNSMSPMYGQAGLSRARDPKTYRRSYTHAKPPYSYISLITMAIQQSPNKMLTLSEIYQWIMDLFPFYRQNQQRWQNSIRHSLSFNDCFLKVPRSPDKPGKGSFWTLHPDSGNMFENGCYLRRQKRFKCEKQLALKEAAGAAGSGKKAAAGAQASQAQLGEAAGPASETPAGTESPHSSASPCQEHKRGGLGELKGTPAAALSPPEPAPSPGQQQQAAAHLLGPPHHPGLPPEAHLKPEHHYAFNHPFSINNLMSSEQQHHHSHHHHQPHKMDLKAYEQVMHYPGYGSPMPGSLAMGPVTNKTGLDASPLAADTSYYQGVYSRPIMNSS

Take `CCCCC(CC)COC(C)=O` (stereo not drawn): the outcome in assay [1], in assay [2], in assay [3], in assay [4], in assay [5] and in assay [6] was inactive. Besides, the compound was classed as inactive in assay [7], in [8] and in [9].

As to `Cc1cc(CCC(=O)OCCOCCOCCOC(=O)CCc2cc(C)c(O)c(C(C)(C)C)c2)cc(C(C)(C)C)c1O`, the outcome in assay [1], in [2], in assay [3], in [4], in assay [5] and in assay [6] was inactive. For the same compound, the compound was classed as inactive in assay [7], in [8] and in assay [9].

Regarding `NCC1CCCC(CN)C1` (stereo not drawn), the result in assay [1], in assay [2], in assay [3], in [4], in assay [5] and in assay [6] was inactive. Also, the result in [7], in [8] and in assay [9] was inactive.

Consider `BrCc1cccc(Oc2ccccc2)c1`, for which the outcome in [1], in [2], in assay [3], in assay [4], in [5] and in assay [6] was inactive. Besides, the result in [7], in [8] and in assay [9] was inactive.

Take `COC(C)(C)CCO`: the result in assay [1], in [2], in [3], in assay [4], in [5] and in [6] was inactive. In addition, the compound was classed as inactive in assay [7], in assay [8] and in [9].

Regarding `CCCCCCCCCC(=O)OC`, the result in assay [1], in assay [2], in assay [3], in assay [4], in assay [5] and in [6] was inactive. Moreover, the result in assay [7], in assay [8] and in assay [9] was inactive.

Turning to `CN(C)C(=O)Nc1ccc(Oc2ccc(Cl)cc2)cc1`, the outcome in [1], in assay [2], in assay [3], in [4], in assay [5] and in [6] was inactive. The outcome in [7], in [8] and in assay [9] was inactive.

Regarding `CCCC(=O)c1ccccc1`, the result in assay [1], in assay [2], in [3], in assay [4], in assay [5] and in assay [6] was inactive. For the same compound, the outcome in [7] and in assay [8] was inactive.

On to `O=C(O)c1cc(C(=O)O)cc([N+](=O)[O-])c1`, for which the result in assay [1], in [2], in assay [3], in [4], in [5] and in assay [6] was inactive. Further, the outcome in [7] and in assay [8] was inactive.

Take `CC(C)C[C@H](NC(=O)OCC1c2ccccc2-c2ccccc21)C(=O)O`: the result in assay [1], in assay [2], in assay [3], in assay [4], in [5] and in [6] was inactive. In addition, the outcome in assay [7] and in [8] was inactive.

With `CC(C=O)Cc1ccc(C(C)(C)C)cc1` (stereo not drawn), the result in assay [1], in assay [2], in assay [3], in assay [4], in assay [5] and in assay [6] was inactive. The compound was classed as inactive in assay [7] and in [8].

On to `C1CCOC1`, for which the outcome in assay [1], in assay [2], in [3], in [4], in assay [5] and in [6] was inactive. Moreover, the outcome in [7], in assay [8] and in [9] was inactive.

Consider `CCCCOCC`, for which the outcome in [1], in assay [2], in assay [3], in [4], in [5] and in [6] was inactive. Moreover, the result in assay [7] and in [8] was inactive.

Consider `CC(C)=CCCC(C)CCOC=O` (stereo not drawn), for which the result in assay [1], in assay [2], in assay [3], in assay [4], in assay [5] and in assay [6] was inactive. Besides, the call in [7], in assay [8] and in assay [9] was inactive.

Turning to `CCCCCC(=O)CC`, the result in assay [1], in assay [2], in [3], in [4], in [5] and in assay [6] was inactive. The result in [7], in [8] and in assay [9] was inactive.

Usually AC50 stands for the concentration at which the activity in the assay is half-maximal. On to `NCCNc1cccc2ccccc12`, for which the AC50 is 176 µM (active) in assay [1] and 141 µM (active) in assay [3]. In addition, the compound was called inactive in assay [2], in [4], in assay [5], in assay [6], in assay [7] and in [8].

`CC(Oc1cc(Cl)ccc1Cl)C(=O)O` (stereo not drawn): the result in assay [1], in [2], in [3], in assay [4], in assay [5] and in assay [6] was inactive. The result in [7], in assay [8] and in assay [9] was inactive.

As for `NCc1ccco1`, the outcome in [1], in assay [2], in [3], in assay [4], in assay [5] and in assay [6] was inactive. For the same compound, the compound was classed as inactive in assay [7] and in assay [8].

On to `CCCCCCCCCCCC(=O)OC[C@@H](O)[C@H]1OC[C@H](O)[C@H]1O`, for which the result in assay [1], in assay [2], in assay [3], in assay [4], in assay [5] and in assay [6] was inactive. For the same compound, the compound was called inactive in assay [7] and in [8].

Regarding `CCCC1O[C@@H]2C[C@H]3[C@@H]4CCC5=CC(=O)C=C[C@]5(C)[C@H]4[C@@H](O)C[C@]3(C)[C@]2(C(=O)CO)O1` (stereo partly drawn), the AC50 in [1] was 100 µM (active). Besides, the outcome in [2], in [3], in [4], in assay [5], in [6] and in assay [7] was inactive. Moreover, the compound was classed as inactive in assay [8].

Take `CCCCC(CC)C(=O)OC(C)C` (stereo not drawn): the result in assay [1], in assay [2], in [3], in assay [4], in assay [5] and in [6] was inactive. Moreover, the compound was called inactive in assay [7], in assay [8] and in assay [9].

With `Clc1ccc(C(c2ccccc2Cl)C(Cl)Cl)cc1` (stereo not drawn), the outcome in assay [1], in assay [2], in [3], in assay [5], in assay [6] and in [8] was inactive. For the same compound, the AC50 in assay [4] is 100 µM (active); in [7], 69.8 µM (active); in [9], 53.7 µM (active).

In the case of `CC/C=C\CC/C=C/CO`, the result in [1], in assay [2], in [3], in assay [4], in [5] and in [6] was inactive. Besides, the result in assay [7], in assay [8] and in [9] was inactive.

Take `O=C1OC2(c3ccccc31)c1ccc(O)c(Br)c1Oc1c2ccc(O)c1Br`: the outcome in assay [1], in [2], in assay [3], in assay [4], in assay [5] and in [6] was inactive. For the same compound, the outcome in assay [7], in assay [8] and in assay [9] was inactive.

For `CN(C)CCOC(C)(c1ccccc1)c1ccccn1` (stereo not drawn), the result in [1], in [2], in [3], in assay [4], in assay [5] and in [6] was inactive. Also, the compound was called inactive in [7], in assay [8] and in assay [9].

Turning to `CCCOC(=O)c1c(Cl)c(Cl)c(Cl)c(Cl)c1C(=O)OCCC`, the outcome in assay [1], in [2], in assay [3], in assay [4], in assay [5] and in assay [6] was inactive. The compound was classed as inactive in assay [7] and in [8]. Further, in [9], the concentration at half-maximal activity (AC50) is 74.8 µM (active).

`CCOCCOCCOCC`: the result in assay [1], in [2], in assay [3], in assay [4], in [5] and in assay [6] was inactive. In addition, the outcome in assay [7], in assay [8] and in assay [9] was inactive.

For the compound `CCC(=O)O[C@@H]1C[C@H]2CC[C@]1(C)C2(C)C`, the outcome in assay [1], in assay [2], in assay [3], in assay [4], in [5] and in assay [6] was inactive. For the same compound, the compound was classed as inactive in [7], in assay [8] and in [9].
